Assay outcomes as filed in PubChem BioAssay.
An excerpt weighted towards active compounds, which were near 8.1% of everything screened.
ELG1 DNA repair: blocks ELG1-dependent DNA repair in HEK293T cells | HEK293T ELG1-luciferase reporter, luminescence, 16 h; DNA damage induced by 5-fluorouridine | Potency, µM (top dose mostly 46.1 µM), inactives show at the highest dose activity change, negative = inhibition, actives largely listed as inhibitors | hit rate 2.3% among 330,000; note: % is set by controls: 0 for no effect and ±100 for the full control effect; nearly all actives have a fitted effect of over 55% in size
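DMSO vehicle served as the neutral condition. Each well held 2,000 cells given 5-fluorouridine plus compound; after 16 hr at 37 °C/5% CO2, ONE-Glo was added and luciferase measured 30 min later.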
SW480 rereplic: DNA re-replication induction in SW480 cells; SW480 DNA re-replication, Hoechst DNA content imaging, 48 h; Potency, µM (doses to about 46.1 µM), for the others: top-dose re-replication activation, actives largely listed as activators; hit rate 1.8% among 340,000; note: % of control where 0% means no effect; nearly all actives have a fitted effect of over 55% in size
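DNA re-replication was detected as more nuclei of elevated Hoechst intensity after 48 hr exposure to compound (23 nL pinned per well of 250 cells).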
KB-3-1 cytotox: kills parental KB-3-1 adenocarcinoma cells; KB-3-1 viability, CellTiter-Glo ATP luminescence, 72 h; AID 1347075; Potency, µM (doses to about 46.1 µM), usual class: cytotoxic; hit rate 1.4% among 400,000; note: % is set by controls: 0 for no effect and ±100 for the full control effect; nearly all actives have a fitted effect of over 60% in size
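Cytotoxicity measured as CellTiter-Glo luminescence after 72 h at 37 C. Compound titrations were pinned onto drug-naive KB-3-1 parental adenocarcinoma cells grown in DMEM with 10% FBS, and normalized data fitted to concentration-response curves.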
KB-V1 cytotox: KB-V1 MDR subline cytotoxicity. KB-V1 MDR cells viability, CellTiter-Glo, 72 h. Potency, µM (top dose mostly 46.1 µM), usual class: cytotoxic. hit rate 3.4% among 400,000; note: % is set by controls: 0 for no effect and ±100 for the full control effect; nearly all actives have a fitted effect of over 60% in size
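Cells of the MDR subline KB-V1 are plated, dosed with compound at multiple concentrations, and incubated 72 h at 37 degrees C; CellTiter-Glo is then added and luminescence read after 10 min.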
MCF10A rerep: DNA re-replication induction in MCF 10a cells | hit rate 2.9% among 350,000 | Potency, µM (top dose mostly 46.1 µM), for inactives: at the top dose activity, positive = re-replication, hits mostly activators | AID 624296 | MCF 10A DNA re-replication, Hoechst nuclear intensity, 48 h; note: % of control where 0% means no effect; nearly all actives have a fitted effect of over 50% in size
Active calls of the source: *; i = inactive; ? = inconclusive; · = no result shown; [ ] = dose if it differs, or a comment. Calls come from the whole dose curve; as a rule, active = well fitted curve in the direction sought with a large enough effect; inconclusive = small, poorly fitted or top-dose-only effect, or another doubt; inactive = no such curve, though single readings can be large; an effect the other way counts as inactive or inconclusive. Potency is the fitted concentration of half-maximal effect.

SMILES | ELG1 DNA repair | SW480 rereplic | KB-3-1 cytotox | KB-V1 cytotox | MCF10A rerep
CN(Cc1ccc(Br)s1)C(=O)CNC(=O)c1ccc2c(c1)OCO2 | -0.7% | -8.0% | i | 20.6µM* | -1.4%
Cc1ccc(C(=O)NC(=C(Cl)Cl)S(=O)(=O)c2ccc(C)cc2)cc1 | -9.5% | ? | i | i | 13µM*
O=C(O)C1=CC(c2ccc(Br)cc2)n2ncnc2N1 (stereo not drawn) | · | · | i | ? | ·
COc1ccc(C(=O)NCc2c(C)nn(Cc3ccccc3)c2C)cc1S(=O)(=O)N1CCOCC1 | ? | ? | 6.51µM* | i | 14.6µM*
Cc1ccc(CCNC(=O)c2c(C)nn(-c3ccc(F)cc3)c2-n2cccc2)cc1 | · | · | 3.26µM* | 5.8µM* | ·
OCc1cccc(Nc2ncnc3sc4c(c23)CCCCC4)c1 | -2.1% | -64.1% | i | i | ?
Cc1ccc(Nc2cc(C)nc3ccc(C)cc23)cc1 | 8.2µM* | 0.5% | i | i | ?
O=C(Nc1ccc(Cl)c(S(=O)(=O)N2CCOCC2)c1)C1=NN(c2ccccc2)C(=O)CC1 | 29.1µM* | 0.7% | ? | i | 2.0%
c1ccc(-c2cc3c(ccc4nonc43)nn2)cc1 | ? | 13.8% | i | i | -0.8%
CC(=O)c1sc2c(c1OC(=O)c1ccccc1)c(=O)n(-c1ccccc1)c(=S)n2-c1ccccc1 | · | -4.2% | 8.2µM* | 9.2µM* | ?
Cn1c2ccccc2c2ccc3c(c21)C(=O)C=CC3=O | · | 1.4% | ? | ? | 6.51µM*
Cn1c(SCC(=O)Nc2ccc3nc(SCC(=O)N4CCCC4)sc3c2)nnc1-c1ccccc1 | 20.6µM* | 12.6% | i | i | 24.6%
CSc1cccc(NS(=O)(=O)c2ccc3[nH]cc(C(=O)N4CCCC4)c(=O)c3c2)c1 | · | · | i | i | ·
Cc1c(N=Cc2ccco2)c(=O)n(-c2ccccc2)n1C | -2.4% | 1.1% | i | i | -12.6%
CS(=O)(=O)NNC(=O)c1cc2cc3ccccc3nc2s1 | 14.1% | -5.1% | i | i | -3.3%
O=C(COc1ccccc1C(=O)Nc1ccccc1F)Nc1ccc(Br)cc1 | · | · | ? | i | ·
COc1ccc(Cl)cc1N1C(=O)/C(=C\c2sccc2C)N=C1SCC(=O)NC1CC1 | 16.4µM* | 9.9% | i | 20.6µM* | -2.7%
Cc1cc(C)c(NC(=O)CSc2nc(=O)n(Cc3cccnc3)c3c2CCC3)c(C)c1 | · | · | i | i | ·
Cc1cc(N2CCOCC2)nc2ccc(NC(=O)CCC(=O)N3CCN(c4ccccc4)CC3)cc12 | ? | -5.6% | i | i | 0.7%
On1onc2c3cc(-c4ccccc4)nc3ccc21 | ? | 7.31µM* | i | 14.6µM* | 8.2µM*
CCOc1ccccc1NC(=O)CSc1nc2cc(O)ccc2c(=O)n1-c1ccc(OC)c(OC)c1 | ? | ? | ? | i | ?
COc1cc2c3c(c1)C(C)=CC(C)(C)N3C(=O)C2=O | 13.6% | 10.3µM* | i | i | ?
Cc1ccc(OCCC(=O)Nc2cc(S(=O)(=O)N3CCOCC3)ccc2N2CCCC2)cc1 | · | 0.6% | i | i | 1.5%
OC[C@@H]1CN(CCN2CCOCC2)C[C@H](n2cnc3c(N4CCCC4)ncnc32)O1 | · | · | i | i | ·
O=C(c1sc2cc([N+](=O)[O-])ccc2c1Cl)N1CCOCC1 | -1.1% | -6.6% | i | i | 4.3%
SMILES | ELG1 DNA repair | SW480 rereplic | KB-3-1 cytotox | KB-V1 cytotox | MCF10A rerep
O=S(=O)(c1ccccc1)N1N=C(c2ccccc2)CC1c1ccccc1F (stereo not drawn) | -9.9% | 0.9% | ? | i | ?
COc1ccc(C)cc1NC(=O)CN1CCN(C/C=C/c2ccccc2)CC1 | 20.6µM* | ? | i | i | ?
CCSc1nc(-c2ccccc2)c2cc(Cl)ccc2n1 | 0.8% | -0.6% | i | i | 4.2%
O=C1C=CC(O)(c2cc(=O)c3c(O)cc(O)cc3o2)C=C1 | 3.26µM* | 4.11µM* | ? | 5.8µM* | 1.46µM*
O=C(CSc1nc2ccsc2c(=O)n1-c1ccc(Br)cc1)NCc1ccc(Cl)cc1 | · | · | i | i | ·
COc1ccc(CCNC(=O)c2ccc3c(c2)N(Cc2ccc(Cl)cc2)CCS3)c(OC)c1 | · | · | i | ? | ·
CCOC(=O)c1c(NC(=O)C(C)Sc2nnc(C)c(=O)[nH]2)sc2c1CCCC2 (stereo not drawn) | -1.0% | 11.5% | i | i | 11.0%
Cc1cc(C)c(S(=O)(=O)N2CCN(C(=O)CCOc3ccccc3C)CC2)c(C)c1 | 0.7% | -5.8% | ? | 5.17µM* | 0.0%
O=C(CCNC(=O)c1ccc([N+](=O)[O-])cc1)Nc1ccc(Cl)c(S(=O)(=O)N2CCOCC2)c1 | 18.3µM* | -3.6% | i | ? | -9.2%
CN(C)S(=O)(=O)c1cccc(NC(=S)NC23CC4CC(CC(C4)C2)C3)c1 | -15.6% | ? | i | i | ?
COc1cccc(CNC(=O)CCS(=O)(=O)c2cc3c4c(c2)CCN4C(=O)CC3)c1 | · | · | i | i | ·
COc1ccc(CCNC(=O)CSCc2ccc([N+](=O)[O-])cc2)cc1OC | -8.9% | -271.2% | i | i | -5.5%
CCCCn1nnnc1C(c1cc2ccccc2o1)N1CCN(C(=O)OC(C)(C)C)CC1 (stereo not drawn) | · | · | ? | i | ·
Cc1cc(C(=O)COc2cc(F)ccc2[N+](=O)[O-])c(C)n1CC1CCCO1 (stereo not drawn) | ? | -6.4% | i | ? | ?
C/C(=N\NC(=O)c1ccccc1O)c1c(O)cc(C)oc1=O | ? | 5.8µM* | i | ? | ?
COc1ccc(CC(=O)NCCc2csc(-c3ccc(Cl)cc3)n2)cc1 | · | · | i | 0.92µM* | ·
N=c1oc2ccc3ccccc3c2cc1C(N)=S | 0.0% | ? | i | i | 11.6µM*
CC(=O)/C=C/c1ccc2ccccc2n1 | -22.9% | 9.2µM* | i | i | 14.6µM*
Cc1cc(/C=C(\C#N)C(=O)NCc2ccccc2)c(C)[nH]1 | · | · | i | ? | ·
COc1ccc(N2CCN(c3cc(C)nc4ccc(OC)cc34)CC2)cc1 | 13µM* | 1.2% | i | i | 0.8%
C=C1CCc2c([nH]c3ccc(OCC(C)C)cc23)C1=O | ? | ? | ? | ? | 4.61µM*
CCN(CC)c1ccc(NC(=O)c2cc(OC)cc(OC)c2)c(C)c1 | 14.6% | 4.61µM* | 0.92µM* | 1.16µM* | 2.06µM*
CCOC(=O)c1cc2c(=O)n3ccccc3nc2n(Cc2ccco2)c1=NC(=O)c1cccnc1 | ? | 6.51µM* | i | i | ?
Cc1ccsc1C(=O)OCC(=O)c1cc(C)n(C)c1C | ? | -3.7% | i | i | 7.5%
O=C(NNC(=O)c1ccc2ccccc2c1)c1cccc(Cl)c1 | · | 7.8% | i | i | 5.7%
